# According to PubChem BioAssay (NCI):
# The panel holds about 83,000 compounds, 20% with a hit somewhere; the sample as a whole holds those more often.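 Negative percent growth values reflect cell death: -40 means 40% of the cells present at the start died, and -100 means all died.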 A number with no mark means an inactive call. Activity calls are given as the source filed them. Rule for the calls: active = growth percent below 10; inactive = the rest.
# System: COLO 205 colon
# Test: NCI-60 one-dose screen, 48 h (100 = growth as untreated, 0 = no growth, -100 = all killed)
# Conditions: 10 µM unless noted
row,Compound,growth
1,COC(=O)c1sccc1-c1cc(O)c(C(=O)Nc2ccccc2)s1,102%
2,O=C(C1=Cc2cc3ccccc3n2Cc2cnnn21)c1ccc(F)cc1,117%
3,Cc1cccc(N2C(=O)/C(=C/C(Cl)=C/c3ccc([N+](=O)[O-])cc3)SC2=S)c1C,-31.9% (active)
4,CS(=O)/C(C#N)=C\C=C\c1cccc(Cl)c1 (stereo not given),-22% (active)
5,CCOC(=O)/C=C1\S/C(=N\Nc2cc(=O)[nH]c3ccc(Br)cc23)N(c2ccccc2)C1=O,46.6%
6,Cc1ccc2nc(-c3ccc(C(=O)N/N=C/c4ccc([N+](=O)[O-])cc4)cc3)[nH]c2c1,108%
7,COc1ccc(/C=C/C(c2cc(OC)c(OC)c(OC)c2)n2cncn2)cc1O (stereo not given),60.6%
8,CCCCCCCCCCCCCCCCCCOc1ccccc1CC(=O)NCC[N+](C)(C)C,-85.2% (active)
9,CCOC(=O)c1c(C)nc2ccccc2c1/C=C/c1ccc(F)cc1,83.6%
10,N#Cc1c(-c2ccccc2)cc(-c2ccccc2)n(CCCCC(=O)NO)c1=O,43.3%
11,COc1cc(Cc2cc(OC)c(O)c(OC)c2)cc(OC)c1O,109%
12,COc1cc(/C=C/c2cc(/C=C/c3ccc(O)c(OC)c3)n(C(=O)Nc3ccc(Cl)cc3)n2)ccc1O,7.57% (active)
13,NS(=O)(=O)c1ccc(C(=O)NN2C(=O)c3ccccc3C2=O)cc1,108%
14,CS(=O)(=O)c1ccc(-c2nc3ccccc3n2CC(=O)N/N=C/c2ccccc2)cc1,104%
15,CCn1cc(C(=O)N/N=C/c2cccc(F)c2)c(=O)c2cc(F)c(N3CCNC(C)C3)c(F)c21 (stereo not given),17.5%
16,CCCC(=O)NC(c1ccc2c(c1)OCO2)c1cc(Cl)c2cccnc2c1O (stereo not given),11.5%
17,O=C(c1cccc(N2CCOCC2)n1)c1c[nH]c2ccccc12,107%
18,Cc1cc(C(=O)CCCC(=O)c2cc(C)c(O)c(C)c2)cc(C)c1O,-53.1% (active)
19,O=C(/C=C/c1ccccc1)c1cccc2ccccc12,97.7%
20,CNC(=O)c1cc(Oc2ccc3c(c2)sc2nc(-c4ccc(NC(=O)[C@@H](NC(=O)OC)C(C)C)cc4)cn23)ccn1,63.9%

row,Compound,growth
1,FC(F)(F)c1[nH]ncc1-c1nc2ccc3[nH]ncc3c2c2c1CCCC2,-8.58% (active)
2,COC(=O)c1ccc2c(c1)c1c(C)c3cnccc3c(C)c1n2C,-39.9% (active)
3,CC1=C2[C@@H](CC1)[C@]1(C)O[C@@](C3CCNCC3)(C[C@H]1OC(=O)CO)[C@H]2OC(=O)/C=C/c1ccccc1,87.2%
4,CCOC(=O)CC1CSC(N/N=C/c2ccc(F)c(Br)c2)=N1 (stereo not given),110%
5,O=C1/C(=C/c2cccc(Br)c2)COc2ccc(O)cc21,84.5%
6,O=C(Cn1nc(-c2cccc3ccccc23)ccc1=O)NCc1cccc(Cl)c1,37.3% [50 µM]
7,COc1cc(O)c2c(=O)c3c(CC=C(C)C)cc(OC)c(O)c3oc2c1,112%
8,Nc1ccc(Br)cc1C(F)(F)F,102%
9,O=C(Nc1ccc(Oc2cccc(Cl)c2)c(Cl)c1)c1cccnn1,106%
10,COc1cccc(-c2cn3nc(-c4cn(C)c5ccccc45)sc3n2)c1,108%
11,c1ccc(-c2c(-c3ccccc3)[n+](Cc3ccc4ccccc4c3)cn2Cc2ccc3ccccc3c2)cc1,-86.4% (active)
12,COc1ccc(C2[C@@H](c3ccccc3)C(=O)N2c2cc(OC)c(OC)c(OC)c2)cc1F (stereo not given in full),-48.2% (active)
13,CC(C)CCC[C@@H](C)[C@H]1CC[C@H]2[C@@H]3CC=C4c5sc(Nc6cc(C(F)(F)F)cc(C(F)(F)F)c6)nc5CC[C@]4(C)[C@H]3CC[C@]12C,99.8%
14,Nc1cc(C(=O)O)cc(-n2c(O)c(C=C3N=c4ccccc4=N3)sc2=S)c1,103%
15,COc1cccc(CNc2c3ccccc3nc3ccccc23)c1OC,21.5%
16,Clc1ccc(Nc2ncc(Cc3cccc(Cl)c3Cl)s2)cc1,104%
17,CCOC(=O)c1cnn(CC(C)O)c1NC(=O)NCc1cccc(F)c1 (stereo not given),118%
18,C=C1C(=O)O[C@@H]2C3C(=C(C)CC[C@@H]12)CC1O[C@]13C (stereo not given in full),87% [6.75 µM]
19,CCOC(=O)C1=C(c2ccccc2)N=C2N(c3ccccc3)N=C(C(C)=O)N2C1c1ccc(F)cc1 (stereo not given),113%
20,CCCOC(=O)Nc1nc2ccc(SCC)cc2s1,72.2%
